Reference: PubChem BioAssay (NCI)
About 83,000 compounds went through this panel and 20% of them were active in at least one assay; those are over-represented in the sample as a whole.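 Cells were grown in 96-well plates and exposed to the test compound at a single concentration for 48 hours; results are reported as percent growth, with values below 10 considered active.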 Unmarked numbers belong to inactive results. Active and inactive are the calls of the source.

Experiments:
Experiment in all cases: NCI-60 one-dose screen, 48 h (100 = growth as untreated, 0 = no growth, -100 = all killed)
Conditions in all cases: 10 µM unless noted
[1] = test system: NCI-H23 lung
[2] = test system: NCI-H226 lung
[3] = test system: NCI-H322M lung
[4] = test system: HOP-62 NSCLC
[5] = test system: NCI-H460 lung
[6] = test system: NCI-H522 lung
[7] = test system: A549/ATCC NSCLC
[8] = test system: 786-0 renal
[9] = test system: COLO 205 colon
[10] = test system: DU-145 prostate
[11] = test system: MALME-3M melanoma
[12] = test system: MDA-MB-231 breast
[13] = test system: SF-268 CNS
[14] = test system: SF-295 CNS
[15] = test system: SF-539 CNS
[16] = test system: UACC-257 melanoma
[17] = test system: M14 melanoma
[18] = test system: HCT-15 colon
[19] = test system: K-562 leukemia
[20] = test system: RXF 393 renal

| SMILES | growth [1] | growth [2] | growth [3] | growth [4] | growth [5] | growth [6] | growth [7] | growth [8] | growth [9] | growth [10] | growth [11] | growth [12] | growth [13] | growth [14] | growth [15] | growth [16] | growth [17] | growth [18] | growth [19] | growth [20] |
| --- | --- | --- | --- | --- | --- | --- | --- | --- | --- | --- | --- | --- | --- | --- | --- | --- | --- | --- | --- | --- |
| O=C1c2ccccc2-c2c1nc1ccccc1[n+]2[O-] | 102% | 106% | 97% | 102% | 102% | 93.1% | 108% | 103% | 111% | 108% | 90.2% | 108% | 98.2% | 108% | 101% | 107% | 97.9% | 101% | – | – |
| COC(=O)CC1=C(C)/C(=C/c2[nH]c(-c3ccc[nH]3)cc2OC)N=C1C | 6.26% (active) | 24.6% | 18.2% | -10.9% (active) | 4.72% (active) | -74.8% (active) | 9.1% (active) | -2.31% (active) | 9.09% (active) | 24.2% | – | -14.3% (active) | 22.7% | -46.6% (active) | -4.76% (active) | -8.53% (active) | 7.46% (active) | 3.06% (active) | -23.6% (active) | 8.29% (active) |
| Cc1cc([N+](=O)[O-])c(C)cc1C(=O)O | 104% | 99.8% | 92.7% | 103% | 111% | 96.1% | 108% | 97% | 108% | 109% | 102% | 110% | 99.8% | 96.9% | 98.5% | 105% | 100% | 97.3% | – | 112% |
| O=C1CCCN1C1CCN(Cc2cc3ccccc3[nH]c2=O)c2ccccc21 (stereo not given) | 82.7% | 78.3% | 83.2% | 79.5% | 102% | 63% | 98.8% | 85.2% | 106% | 101% | 76.4% | 92.6% | 94.7% | 72.3% | 97.2% | 114% | 86.1% | 92.4% | – | 99.4% |
| COc1cc(/C=C/C(=O)Nc2cccnc2Nc2cc(OC)c(OC)c(OC)c2)cc(OC)c1OC | 93% | 93.1% | 115% | 106% | 95.4% | 87.6% | 85.4% | 86.3% | 113% | 105% | 107% | 90.7% | 105% | 92.8% | 98.1% | 93.4% | – | 97.3% | – | 108% |
| Cc1nn(-c2ccccc2)c2ncc3c(c12)C(=O)N(Cc1ccccc1)C3=O | 63.9% | -14.2% (active) | 58.6% | 1.26% (active) | 4.79% (active) | 59.9% | 13.9% | -4.88% (active) | 32.9% | 98.9% | 72% | 14.3% | 81.3% | 1.19% (active) | – | 94.3% | 68.7% | 86.3% | – | 68% |
| CCCOc1ccc2c(c1)CC[C@@H]1[C@@H]2CC[C@@]2(C)[C@H]1CC[C@]2(C)O | 93.2% | 92.3% | 71.4% | 89.7% | 35.8% | 76.4% | 63.7% | 90.3% | 28.2% | 91.6% | – | 51.1% | 81.5% | 58.7% | 67.5% | 73.8% | 79.5% | 56.7% | 1.46% (active) | 83.7% |
| COc1cc(/C=C/C(=O)c2c(-c3ccc(F)cc3)nc3sc(C)nn23)cc(OC)c1OC | 51.4% | 38.9% | 52.6% | 9.53% (active) | 11.8% | -27% (active) | 12.2% | 24.6% | 33% | 0.196% (active) | – | 7.91% (active) | 16.6% | 49.6% | 21.2% | 46.6% | 34.9% | 15.9% | 2.54% (active) | – |
| NCCCc1nnc(CCC(=O)c2nc3ccccc3[nH]2)o1 | 98.3% | 108% | 97.3% | 112% | 115% | 103% | 106% | 103% | – | 115% | 82.2% | 89.8% | 115% | 98.4% | 101% | 113% | 109% | 90% | 98.5% | 116% |
| CCSc1nnc2n(Cc3ccccc3)c(=O)c3c(C)c(C(N)=O)sc3n12 | 110% | 93.8% | 102% | 101% | 109% | 96% | 97% | 105% | 121% | – | 105% | 103% | 95.1% | 91.4% | – | 100% | 112% | 97.9% | – | 103% |
| CC12CCCCC1C(C(N)=O)C(=O)O2 (stereo not given) | 101% | 118% | 104% | 109% | 110% | 108% | 106% | 101% | 112% | – | 120% | 101% | – | 109% | 112% | 107% | – | 106% | 102% | – |
| O=C(COC(=O)[C@H](C[Se][Se]C[C@H](NC(=O)c1ccc(Br)cc1F)C(=O)OCC(=O)c1ccc(F)cc1)NC(=O)c1ccc(Br)cc1F)c1ccc(F)cc1 | -37.3% (active) | -73.2% (active) | -23.2% (active) | -6.31% (active) | -35.6% (active) | -85.2% (active) | -41.2% (active) | -94.6% (active) | – | -100% (active) | -64.4% (active) | -82.2% (active) | -74.1% (active) | -65.8% (active) | -98.5% (active) | -50.2% (active) | -64.6% (active) | -42.6% (active) | -1.8% (active) | -99.3% (active) |
| O=C(OC[C@H]1O[C@H](OC(=O)c2cc(O)c(O)c(OC(=O)c3cc(O)c(O)c(O)c3)c2)[C@H](OC(=O)c2cc(O)c(O)c(OC(=O)c3cc(O)c(O)c(O)c3)c2)[C@@H](OC(=O)c2cc(O)c(O)c(OC(=O)c3cc(O)c(O)c(O)c3)c2)[C@@H]1OC(=O)c1cc(O)c(O)c(OC(=O)c2cc(O)c(O)c(O)c2)c1)c1cc(O)c(O)c(OC(=O)c2cc(O)c(O)c(O)c2)c1 | 19% | 7.2% (active) | 19.3% | 46.2% | 11.6% | -11% (active) | 34% | 18.5% | – | 30.3% | 49% | 23.5% | 27.2% | 9.95% (active) | 29.3% | 60.2% | 17.6% | 28.6% | 31.5% | -12.7% (active) |
| CCOc1ccccc1C(=O)OCC(=O)Nc1cccc(S(=O)(=O)N(C)C)c1 | 101% | 100% | 124% | 94.2% | 102% | 95.1% | 87.8% | 109% | – | 115% | 81.5% | 110% | 122% | 160% | 100% | 93.6% | 107% | 123% | 104% | 64.6% |
| Fc1ccc([C@@H]2CCNC[C@H]2COc2ccc3c(c2)OCO3)cc1 | 82.5% | 83.2% | 73.2% | 79% | 73.5% | 64.6% | 83% | 68.2% | – | 92.1% | 78.4% | 11.5% | 92.3% | 74.2% | 89.5% | 76.8% | 49.7% | 85.8% | 51.7% | 71.7% |
| Cc1ccccc1-c1cc(Cc2ccccc2O)c(=O)[nH]n1 | 103% | 85.8% | 115% | 108% | 115% | 93.3% | 107% | 98.9% | – | 125% | 151% | 90.7% | 85.1% | 113% | 107% | 122% | 120% | 107% | 91.7% | 140% |
